Screens from PubChem BioAssay.
DT40 TDP1 no CPT: qHTS for Inhibitors of human tyrosyl-DNA phosphodiesterase 1 (TDP1): qHTS in cells in absence of CPT; DT40 Tdp1-/- hTDP1 cells, no CPT, ATP luminescence, 48 h; Potency, µM (top dose mostly 46.2 µM), hits mostly inhibitors; hit rate 15% among 420,000; AID 686978, 2013; further: nearly all actives have a fitted effect of over 55% in size
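No-CPT arm: Tdp1-/-;hTDP1 DT40 cells (400/well) plus compounds, incubated ≥48 hr at 37 °C. Readout CellTiter-Glo luminescence.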
ATXN2 expr inh: Primary qHTS for Inhibitors of ATXN expression | HEK-293 ATXN2-luciferase reporter, luminescence, 24 h | Potency, µM (doses to about 57 µM), most hits filed as inhibitors | hit rate 0.72% among 360,000 | AID 1745845, 2022; further: nearly all actives have a fitted effect of over 55% in size
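ATXN2-luciferase reporter cells (luciferase flanked by upstream and downstream ATXN2 gene portions) were treated 24 h at 37 °C with compounds at up to 57 uM. SteadyGlo luminescence gave expression; GF-AFC fluorescence gave viability.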
S2 tox: Viability Counterscreen for Primary qHTS for Inhibitors of ATXN expression. S2 cells (HEK-293 line with an ATXN2-luciferase reporter) viability, CellTiter-Fluor protease fluorescence, 24 h. Potency, µM (series often up to 56.7 µM), actives largely listed as cytotoxic. hit rate 0.49% among 400,000. AID 651635, 2014; further: nearly all actives have a fitted effect of over 40% in size
TDP1 cell CPT: qHTS for Inhibitors of human tyrosyl-DNA phosphodiesterase 1 (TDP1): qHTS in cells in presence of CPT; AID 686979, 2013; chicken DT40 Tdp1-/-;hTDP1 cells + 20 nM CPT, ATP luminescence, 48 h; Potency, µM (series often up to 46.2 µM), usual class: inhibitors; hit rate 12% among 420,000; further: nearly all actives have a fitted effect of over 55% in size
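Cell growth measured by CellTiter-Glo luminescence after a minimum 48 h, 37 C compound exposure with 20 nM CPT in Tdp1-knockout DT40 cells stably expressing hTDP1, seeded 400/well; qHTS titration format.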
HepG2 tox: qHTS for Inhibitors of TGF-b: Cytotox Counterscreen; HepG2 CAGA-GFP viability, ATP luminescence, 18 h; Potency, µM (top dose mostly 46.1 µM), hits mostly cytotoxic; hit rate 0.76% among 410,000; AID 588856, 2011
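CellTiter-Glo luminescence gave cytotoxicity after 18 hours at 37 degrees C. The cells were HepG2 CAGA-GFP in 1% FBS DMEM, stimulated with 500 pg/mL TGF-beta after compound addition. %Activity was normalised to no-cell wells (complete cell-killing) and DMSO (no toxicity), and curves were fitted and classified.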
TGFb SMAD3 inh: qHTS for Inhibitors of TGF-b. HepG2 CAGA-GFP TGF-b/SMAD3 reporter, GFP fluorescence, 18 h; TGF-beta stimulated, 500 pg/mL final. Potency, µM (highest dose often 46.1 µM), most hits filed as inhibitors. hit rate 1.2% among 410,000; further: nearly all actives have a fitted effect of over 65% in size
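HEPG2 CAGA-GFP, 1000 cells/well; 2 h settle, 37 C; cpd via pin tool; TGF-b 500 pg/mL final; 18 h, 37 C; GFP imaging ex488/em500-530; %Activity normalised to -TGF-b and +DMSO controls; CRC fit, curve class.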
Hits are given with their value; 0 = inactive; ? = inconclusive; - = no result shown; [ ] = dose if it differs, or a comment. Shown are actives, neighbours in structure and some others; about 17% of the full set was active somewhere. The call rests on the fitted dose curve; in most records, active means well fitted curve in the direction sought with a large enough effect; inconclusive means small, poorly fitted or top-dose-only effect, or another doubt; inactive means no such curve, though single readings can be large; an effect the other way counts as inactive or inconclusive.

SMILES	DT40 TDP1 no CPT	ATXN2 expr inh	S2 tox	TDP1 cell CPT	HepG2 tox	TGFb SMAD3 inh
O=C(N/N=C/c1cccs1)c1ccc(-n2cccc2)cc1	?	0	0	0	0	0
CC(C)CC1C(=O)N(Cc2cn(Cc3ccco3)nn2)CCS(=O)(=O)N1Cc1ccc(-c2ccncc2)cc1 (centres undefined)	15µM	?	?	21µM	0	0
O=C(NCCc1ccc(Cl)cc1)c1cnc2sc(N3CCOCC3)nn2c1=O	0	0	0	0	0	0
C=CCN(CC=C)C(=S)NC(=O)c1ccc([N+](=O)[O-])cc1	3.7µM	0	0	5.8µM	0	?
Cc1ccc(NC(=O)C(=O)C2C(=O)Nc3ccccc32)cc1 (centres undefined)	?	0	0	?	0	0
Cc1ccc(NC(=O)c2ccc(S(=O)(=O)N(C)c3ccccc3)cc2)cc1S(=O)(=O)N1CCOCC1	?	0	0	23.1µM	0	?
COc1ccc(-c2ccc3c(c2)S(=O)(=O)c2cccc(C(=O)NCCOc4ccccc4)c2C3=O)cc1OC	?	?	?	18µM	0	0
C=C1C(=O)OC2CC1C(O)CC(C)=CCCC(C)=CC(O)CC2C (centres undefined)	3.3µM	?	-	2.9µM	0	11µM
O=C1C(N2CCOCC2)=C(n2nnc3ccccc32)C(=O)c2ccccc21	3.26µM	22.4µM	20µM	2.31µM	14.1µM	?
Fc1cccc(Cl)c1/C=C/c1cnc2ccccc2n1	?	0	0	0	0	0
COc1c(C=O)c2c(c(OC)c1OC)-c1ccc(OC)c(=O)cc1C(NC(C)=O)CC2 (centres undefined)	0.015µM	0	0	0.0082µM	0	?
CC(NCC(=O)NC(=O)NC1CCCC1)c1ccc(Cl)cc1Cl (centres undefined)	0	0	0	0	0	0
COC(=O)C1=C(C)NC(=O)C1(NC(=O)c1ccc(Cl)cc1)C(F)(F)F (centres undefined)	0	0	0	0	0	0
CC(=O)c1ccc(F)c(-c2cc(C)cc3c2OC(CNC(=O)Cc2ccc4c(c2)OCO4)C3)c1 (centres undefined)	?	-	0	?	-	-
COc1ccc(Br)cc1Cn1nnc(C(=O)Nc2ccc3c(c2)OCCO3)c1N	25.9µM	?	0	?	0	0
CN(C)NC(=S)Nc1ccc(S(=O)(=O)N2CCCCC2)cc1	?	0	0	0	0	0
COc1ccc(N(C)S(=O)(=O)c2cccc(C(=O)N3CCN(Cc4ccc5c(c4)OCO5)CC3)c2)cc1	18µM	0	0	23µM	0	?
CC(=O)NCCCCCCNC(C)=O	0	0	0	0	0	0
COC(=O)C1Cc2c([nH]c3ccccc23)C2CCC(=O)N12 (centres undefined)	0	-	0	0	0	0
COC(=O)N/N=C/c1ccccc1OCCOc1ccc(OC)cc1	16µM	0	0	0	0	0
Cc1cc(C)n2nc(SCCCC(=O)c3ccc(F)cc3)nc2n1	?	0	0	?	0	0
COc1cccc(CNC(=O)C2CCC(CNS(=O)(=O)c3ccc4c(c3)CCCC(=O)N4)CC2)c1 (centres undefined)	0	0	0	0	0	0
CCCCNC(=O)c1cccc2c(=O)c(C)c(-c3ccccc3)oc12	?	0	0	?	0	0
NCc1ccccc1CC(=O)N[C@@H]1C(=O)N2C(C(=O)O)=C(CSc3nnnn3CC(=O)O)CS[C@H]12	0	-	0	0	-	-
CC(/C=N/NC(=O)c1ccc(Br)cc1)=C\c1ccccc1	0	0	0	0	0	0
COc1ccc(-c2nc3ccccc3o2)cc1NC(=O)c1cccnc1	-	0	?	-	0	0
FC(F)(F)c1ccc(C2[C@H]3CN(Cc4cccnc4)[C@H](c4ccccc4)C34CC2(c2cccnc2)C4)cc1 (some centres undefined)	21µM	?	?	23µM	0	8.9µM
